This is an account of results in ChEMBL document CHEMBL2218924, “A broad activity screen in support of a chemogenomic map for kinase signalling research and drug discovery” (Biochem J, 2013).

SMILES strings stand for the structures.

For experiment [1], the target named is Tyrosine-protein kinase SYK (Homo sapiens) (UniProt P43405). The note with it: at 10 µM.
The target in experiment [2] is T1, Mitogen-activated protein kinase kinase kinase 7 (Homo sapiens) (UniProt O43318).
T1 sequence (whole entry): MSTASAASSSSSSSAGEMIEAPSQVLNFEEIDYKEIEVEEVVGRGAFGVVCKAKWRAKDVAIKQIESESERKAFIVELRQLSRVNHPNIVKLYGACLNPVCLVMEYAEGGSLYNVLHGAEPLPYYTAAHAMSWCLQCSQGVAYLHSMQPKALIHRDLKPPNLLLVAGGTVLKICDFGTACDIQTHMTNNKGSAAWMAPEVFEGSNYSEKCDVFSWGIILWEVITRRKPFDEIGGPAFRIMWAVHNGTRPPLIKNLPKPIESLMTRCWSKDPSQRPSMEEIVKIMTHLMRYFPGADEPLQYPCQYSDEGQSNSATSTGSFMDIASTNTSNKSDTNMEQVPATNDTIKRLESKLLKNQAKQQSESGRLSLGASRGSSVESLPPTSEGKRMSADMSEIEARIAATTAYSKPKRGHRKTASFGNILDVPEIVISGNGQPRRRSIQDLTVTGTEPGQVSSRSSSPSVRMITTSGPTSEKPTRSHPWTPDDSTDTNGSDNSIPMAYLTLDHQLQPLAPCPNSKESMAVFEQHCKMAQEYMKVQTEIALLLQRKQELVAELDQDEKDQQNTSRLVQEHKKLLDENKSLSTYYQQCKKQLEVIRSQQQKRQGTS
The note with it: at 1 µM.

Experiment [3] deals with T1, Mitogen-activated protein kinase kinase kinase 7 (Homo sapiens). The note with it: at 10 µM.
In experiment [4] the target is T2, Serine/threonine-protein kinase TAO1 (Homo sapiens) (UniProt Q7L7X3).
T2 sequence (whole entry): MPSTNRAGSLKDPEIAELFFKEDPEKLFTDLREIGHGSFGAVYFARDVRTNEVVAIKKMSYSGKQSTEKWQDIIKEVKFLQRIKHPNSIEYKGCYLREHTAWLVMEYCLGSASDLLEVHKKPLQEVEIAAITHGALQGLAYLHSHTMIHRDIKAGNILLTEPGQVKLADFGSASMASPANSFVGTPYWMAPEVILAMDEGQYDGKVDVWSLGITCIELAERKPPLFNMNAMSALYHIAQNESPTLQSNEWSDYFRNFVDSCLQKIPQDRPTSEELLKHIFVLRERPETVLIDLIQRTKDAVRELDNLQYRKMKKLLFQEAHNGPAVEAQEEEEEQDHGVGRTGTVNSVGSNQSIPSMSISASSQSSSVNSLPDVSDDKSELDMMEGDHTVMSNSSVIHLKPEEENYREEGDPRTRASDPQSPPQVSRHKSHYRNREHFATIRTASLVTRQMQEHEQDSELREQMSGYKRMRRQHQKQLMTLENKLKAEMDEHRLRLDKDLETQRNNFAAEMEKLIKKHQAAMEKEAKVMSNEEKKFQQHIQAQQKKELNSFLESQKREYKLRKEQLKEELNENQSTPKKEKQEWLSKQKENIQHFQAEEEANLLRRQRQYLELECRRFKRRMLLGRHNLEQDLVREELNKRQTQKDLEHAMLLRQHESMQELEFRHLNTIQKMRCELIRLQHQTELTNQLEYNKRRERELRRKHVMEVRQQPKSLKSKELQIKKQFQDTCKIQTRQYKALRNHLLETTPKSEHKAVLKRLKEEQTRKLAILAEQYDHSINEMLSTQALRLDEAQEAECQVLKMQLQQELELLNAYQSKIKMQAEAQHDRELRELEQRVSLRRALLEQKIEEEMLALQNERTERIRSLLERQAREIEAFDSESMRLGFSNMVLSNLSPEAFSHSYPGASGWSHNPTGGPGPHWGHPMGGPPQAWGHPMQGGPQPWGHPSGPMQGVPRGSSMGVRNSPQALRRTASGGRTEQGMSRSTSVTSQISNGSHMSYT
The note with it: at 1 µM.

The target of experiment [5] is T2, Serine/threonine-protein kinase TAO1 (Homo sapiens). The note with it: at 10 µM.
The target in experiment [6] is T3, Serine/threonine-protein kinase TAO2 (Homo sapiens) (UniProt Q9UL54).
T3 sequence (whole entry): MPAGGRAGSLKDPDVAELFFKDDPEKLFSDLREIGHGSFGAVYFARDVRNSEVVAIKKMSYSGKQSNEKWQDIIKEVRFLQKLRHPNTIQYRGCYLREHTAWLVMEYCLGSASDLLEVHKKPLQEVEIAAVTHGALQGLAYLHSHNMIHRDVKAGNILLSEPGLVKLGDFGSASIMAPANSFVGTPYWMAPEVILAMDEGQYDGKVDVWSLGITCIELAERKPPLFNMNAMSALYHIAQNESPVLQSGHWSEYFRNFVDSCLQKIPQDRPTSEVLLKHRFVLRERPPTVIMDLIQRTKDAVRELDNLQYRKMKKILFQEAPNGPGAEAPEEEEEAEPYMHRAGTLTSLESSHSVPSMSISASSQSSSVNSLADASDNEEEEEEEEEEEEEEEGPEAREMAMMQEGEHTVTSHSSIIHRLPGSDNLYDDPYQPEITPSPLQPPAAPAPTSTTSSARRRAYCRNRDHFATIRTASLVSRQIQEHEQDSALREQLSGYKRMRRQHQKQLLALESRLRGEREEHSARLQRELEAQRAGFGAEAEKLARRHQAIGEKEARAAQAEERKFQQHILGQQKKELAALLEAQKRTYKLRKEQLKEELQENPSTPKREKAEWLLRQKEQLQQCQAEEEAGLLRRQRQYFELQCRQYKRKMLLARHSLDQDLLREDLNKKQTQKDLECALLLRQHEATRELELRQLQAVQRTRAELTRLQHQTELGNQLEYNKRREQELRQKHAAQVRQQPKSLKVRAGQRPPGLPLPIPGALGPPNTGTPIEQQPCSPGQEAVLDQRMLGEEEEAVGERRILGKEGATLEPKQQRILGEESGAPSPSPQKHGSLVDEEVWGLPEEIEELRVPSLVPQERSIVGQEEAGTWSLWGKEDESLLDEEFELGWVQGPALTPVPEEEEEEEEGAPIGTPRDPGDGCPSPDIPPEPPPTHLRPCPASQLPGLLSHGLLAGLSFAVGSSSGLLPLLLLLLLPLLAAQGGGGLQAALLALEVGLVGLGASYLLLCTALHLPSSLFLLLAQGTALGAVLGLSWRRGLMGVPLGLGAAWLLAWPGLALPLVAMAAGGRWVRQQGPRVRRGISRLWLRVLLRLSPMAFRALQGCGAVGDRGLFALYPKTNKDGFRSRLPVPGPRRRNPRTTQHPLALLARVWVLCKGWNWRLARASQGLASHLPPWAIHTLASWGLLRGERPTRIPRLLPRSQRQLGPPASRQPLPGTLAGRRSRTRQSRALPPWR
The note with it: at 1 µM.

The target in experiment [7] is T3, Serine/threonine-protein kinase TAO2 (Homo sapiens). The note with it: at 10 µM.
Experiment [8] concerns the target T4, Serine/threonine-protein kinase TAO3 (Homo sapiens) (UniProt Q9H2K8).
T4 sequence (whole entry): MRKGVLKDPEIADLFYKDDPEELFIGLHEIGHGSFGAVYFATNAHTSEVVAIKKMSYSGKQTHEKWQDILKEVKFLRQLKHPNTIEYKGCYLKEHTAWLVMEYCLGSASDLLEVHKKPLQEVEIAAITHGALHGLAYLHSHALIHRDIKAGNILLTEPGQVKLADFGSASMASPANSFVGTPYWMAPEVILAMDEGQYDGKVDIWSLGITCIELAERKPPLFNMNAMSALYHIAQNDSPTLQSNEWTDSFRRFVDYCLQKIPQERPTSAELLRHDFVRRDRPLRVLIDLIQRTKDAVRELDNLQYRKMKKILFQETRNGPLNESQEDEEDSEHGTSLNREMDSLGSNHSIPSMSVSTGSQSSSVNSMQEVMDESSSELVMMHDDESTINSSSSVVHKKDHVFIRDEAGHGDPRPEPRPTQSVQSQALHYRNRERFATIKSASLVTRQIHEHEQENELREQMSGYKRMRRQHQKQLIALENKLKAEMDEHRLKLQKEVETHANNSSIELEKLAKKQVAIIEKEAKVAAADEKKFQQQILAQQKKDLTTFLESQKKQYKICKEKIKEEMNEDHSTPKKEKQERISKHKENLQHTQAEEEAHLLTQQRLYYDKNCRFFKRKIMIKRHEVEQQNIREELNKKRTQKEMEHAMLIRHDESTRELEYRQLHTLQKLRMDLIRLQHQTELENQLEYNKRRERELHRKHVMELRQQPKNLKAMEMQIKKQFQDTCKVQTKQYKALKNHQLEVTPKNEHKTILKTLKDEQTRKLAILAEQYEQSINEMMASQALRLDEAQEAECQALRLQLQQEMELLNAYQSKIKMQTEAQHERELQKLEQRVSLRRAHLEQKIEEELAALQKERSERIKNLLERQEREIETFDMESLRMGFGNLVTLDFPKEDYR
The note with it: at 1 µM.

Experiment [9] has as its target T4, Serine/threonine-protein kinase TAO3 (Homo sapiens). The note with it: at 10 µM.
Experiment [10] deals with T5, Serine/threonine-protein kinase TBK1 (Homo sapiens) (UniProt Q9UHD2).
T5 sequence (whole entry): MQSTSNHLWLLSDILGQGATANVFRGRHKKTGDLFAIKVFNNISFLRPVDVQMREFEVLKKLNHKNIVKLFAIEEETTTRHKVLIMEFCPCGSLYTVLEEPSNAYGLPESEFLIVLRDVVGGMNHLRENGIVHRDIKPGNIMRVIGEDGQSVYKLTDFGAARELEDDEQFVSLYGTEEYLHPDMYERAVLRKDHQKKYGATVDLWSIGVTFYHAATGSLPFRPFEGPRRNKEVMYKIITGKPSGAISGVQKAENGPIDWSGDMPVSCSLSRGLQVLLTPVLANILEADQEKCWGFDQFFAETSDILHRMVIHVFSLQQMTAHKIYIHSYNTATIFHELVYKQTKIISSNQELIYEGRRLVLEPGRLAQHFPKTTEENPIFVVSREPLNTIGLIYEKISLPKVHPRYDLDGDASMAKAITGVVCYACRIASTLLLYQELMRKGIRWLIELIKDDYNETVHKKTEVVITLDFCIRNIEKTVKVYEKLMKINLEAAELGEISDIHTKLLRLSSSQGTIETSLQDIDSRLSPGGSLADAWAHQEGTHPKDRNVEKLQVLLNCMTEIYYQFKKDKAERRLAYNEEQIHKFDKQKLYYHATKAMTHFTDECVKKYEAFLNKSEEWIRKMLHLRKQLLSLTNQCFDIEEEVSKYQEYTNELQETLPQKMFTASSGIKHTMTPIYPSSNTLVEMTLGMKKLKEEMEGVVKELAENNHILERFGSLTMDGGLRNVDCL
The note with it: at 1 µM.

With `CN(C)c1ccc(/C=C2\C(=O)Nc3ccccc32)cc1`, the residual activity in experiment [1] was found to be 91%; in [2], 100%; in experiment [3], 81%; in [4] it was 113%; in experiment [5], 90%; in experiment [6] it was 99%. For the same compound, the residual activity came to 89% in [7], 100% in experiment [8], 91% in experiment [9] and 81% in [10].
